# Calls of active or inactive are those of the source. No rule for the calls is given here.
# Test system: HIV-1 nucleocapsid protein NCp7 (binding to TG oligonucleotide)
# Test: HIV Nucleocapsid (AID 346);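 also: potency is for inhibitors that block NC binding and lower polarization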
# Settings: HIV-1 NC / fluorescein-TGTGTGTG probe, fluorescence polarization
# In short: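 NCp7 100 nM + fluorescein TG4xF 10 nM; Hepes pH 7.5/250mM NaCl/1uM ZnCl2/0.004% PEG 20000; 1 hr RT; FP, 45 s exposure; oligo-only wells as negative control.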
# Potency is read from the fitted curve at half-maximal effect.
row,Compound,Potency
1,O=c1c(-c2cc(F)cc(F)c2)nc2cnc(Oc3ccccc3)nc2n1C1CC1,> 20 µM (inactive)
2,COCCn1c(=O)c(-c2ccccc2)nc2cnc(N3CCOCC3)nc21,> 20 µM (inactive)
3,CN(C)c1ccc(-c2ccc3ncnc(NCc4ccccc4)c3c2)cc1,> 20 µM (inactive)
4,O=c1c(-c2cc(F)cc(F)c2)nc2cncnc2n1Cc1ccccc1Cl,> 20 µM (inactive)
5,CNc1ncnc2ccc(-c3ccc4c(c3)OCO4)cc12,> 20 µM (inactive)
6,Clc1ccccc1-c1nccc(NCc2ccccc2)n1,> 20 µM (inactive)
7,COc1cccc(-c2cncnc2NCCc2c[nH]c3ccc(OC)cc23)c1,> 20 µM (inactive)
8,CN(C)C(=O)c1ccc(-c2nc(NC3CCNCC3)c3ccccc3n2)cc1,> 20 µM (inactive)
9,Cc1cnc(CNc2cc(-c3ccccc3C(F)(F)F)ncn2)cn1,> 20 µM (inactive)
10,COCCn1c(=O)c(-c2cn(C)c3ccccc23)nc2cnc(Oc3ccc(OC)cc3)nc21,> 20 µM (inactive)
11,c1ccc2c(N3CCOCC3)nc(-c3ccoc3)nc2c1,> 20 µM (inactive)
12,CN(C)c1nc(-c2cccc(C#N)c2)nc2ccccc12,> 20 µM (inactive)
13,COCCn1c(=O)c(-c2cn(C)c3ccccc23)nc2cnc(N3CCOCC3)nc21,> 20 µM (inactive)
14,CC(=O)NCCNc1nc(-c2ccccc2C(F)(F)F)nc2ccccc12,> 20 µM (inactive)
15,O=c1c(-c2ccccc2)nc2cnc(N3CCNCC3)nc2n1Cc1ccc(F)cc1,> 20 µM (inactive)
16,O=C(c1cnccn1)N1CCC[C@@]2(CCN(C(c3ccccc3)c3ccccc3)C2)C1,> 20 µM (inactive)
17,CN(Cc1ccco1)c1ncncc1-c1cccc(NS(C)(=O)=O)c1,> 20 µM (inactive)
18,CC(=O)N1CCC2(CC1)CCN(c1ccncc1)CC2,> 20 µM (inactive)
19,CN(C)C(=O)c1ccc(-c2cc(N(C)Cc3ccco3)ncn2)cc1,> 20 µM (inactive)
20,CC(=O)N1CCC[C@@]2(CCN(Cc3ccc(C#N)cc3)C2)C1,> 20 µM (inactive)
21,O=C(c1ccco1)N1CCC[C@@]2(CCN(c3ccccc3)C2)C1,> 20 µM (inactive)
22,CN(C)c1nc(-c2ccoc2)nc2ccccc12,> 20 µM (inactive)
23,COCCNc1nc(-c2cccc(OC)c2)nc2ccccc12,> 20 µM (inactive)
24,Cc1noc(C)c1C(=O)N1CCC2(CC1)CCN(c1ccncc1)CC2,> 20 µM (inactive)
25,CN(C)c1ncc2nc(-c3ccccc3)c(=O)n(-c3ccccc3)c2n1,> 20 µM (inactive)

# — PubChem BioAssay (NCATS)
